Data: PubChem BioAssay (NCI)
About 83,000 compounds went through this panel and 20% of them were active in at least one assay; those are over-represented in the sample as a whole.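 In brief: 96-well plates, 48 h treatment, single concentration, percent growth endpoint.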 Values without a mark were called inactive. The source made the active and inactive calls. Rule for the calls: active = growth percent below 10; inactive = the rest.

Assays:
Experiment in all cases: NCI-60 one-dose screen, 48 h (100 = growth as untreated, 0 = no growth, -100 = all killed)
Settings in all cases: 10 µM unless noted
SK-MEL-2 melanoma = test system: SK-MEL-2 melanoma
EKVX NSCLC = test system: EKVX NSCLC
SN12C renal = test system: SN12C renal
UO-31 renal = test system: UO-31 renal
TK-10 renal = test system: TK-10 renal
ACHN renal = test system: ACHN renal
CAKI-1 renal = test system: CAKI-1 renal
A498 renal = test system: A498 renal
CCRF-CEM leukemia = test system: CCRF-CEM leukemia
MOLT-4 leukemia = test system: MOLT-4 leukemia

Structure (SMILES) | growth (SK-MEL-2 melanoma) | growth (EKVX NSCLC) | growth (SN12C renal) | growth (UO-31 renal) | growth (TK-10 renal) | growth (ACHN renal) | growth (CAKI-1 renal) | growth (A498 renal) | growth (CCRF-CEM leukemia) | growth (MOLT-4 leukemia)
COc1ccc(NCc2cn(-c3ccc(C(=O)O)cc3)nc2-c2ccc(C(=O)O)cc2)cc1C(F)(F)F | 106% | 84.2% | 95.3% | 88.1% | 83% | 98.1% | 86.3% | 81.2% | -50.4% (active) | 123%
C[C@@H]1C[C@H]2C(=O)O[C@@H](C)[C@H](NC(=O)[C@H](Cc3cc(F)cc(F)c3)NC(=O)Nc3ccc(Cl)cc3F)C(=O)N3C[C@H](O)C[C@H]3C(=O)N3CCN(C)C[C@H]3C(=O)N[C@@H](C)C(=O)N2C1 | 29.6% | 69.8% | 22.9% | 83% | 91.7% | 104% | 72.7% | 33.1% | 53.7% | 41.7%
CC(C)c1ccc(C(=O)Nc2nc3ccc(O)cc3s2)cc1 | 78% | 37.4% | 39.4% | 22.1% | 70.3% | 21.3% | -5.74% (active) | 38% | 29.2% | 13.5%
O=c1cc(-c2ccccc2)oc2cc(OCc3cn(Cc4ccc(F)cc4)nn3)cc(O)c12 | -39.8% [100 µM] (active) | 60.1% [100 µM] | 58.1% [100 µM] | 67% [100 µM] | 0.593% [100 µM] (active) | 5.21% [100 µM] (active) | 58.7% [100 µM] | 63.1% [100 µM] | 109% [100 µM] | 95.5% [100 µM]
CN(C)CCOc1ccc(/C(=C(/CCCl)c2ccccc2)c2ccccc2)cc1 | 48.5% | 30% | 23.7% | 26.5% | 49.8% | 30.1% | 30.8% | 65.7% | -6.69% (active) | -4.84% (active)
Cc1ccc(-n2nc3n(/c2=N\C(=O)NS(=O)(=O)c2ccc(C)cc2)CCN3C2=NCCN2)cc1 | 109% | 99.5% | 97% | 84.1% | 101% | 94.5% | 90% | 93.5% | 107% | 112%
[2H]C1([2H])CCN(C(=O)C2CC2)c2cc(NS(=O)(=O)c3ccc(-c4cccc(C(N)=O)c4)cc3)ccc21 | 7.75% (active) | 72.7% | 43.7% | 77.8% | 64.2% | 73.5% | 72.3% | -0.663% (active) | 30.7% | 44.3%
CC(=O)Nc1ccc2nc3ccc(NC(C)=O)cc3[n+](-c3ccccc3)c2c1 | 106% | 118% | 104% | 93.3% | 140% | 98.9% | 122% | 158% | 73.1% | 38.9%
C=C(C)[C@@H]1CC[C@]2(C(=O)NCCNCCNC(=O)OC(C)(C)C)CC[C@]3(C)[C@H](CC[C@@H]4[C@@]5(C)CCC(=O)C(C)(C)[C@@H]5CC[C@]43C)[C@@H]12 | 41.7% [100 µM] | 53.5% [100 µM] | 39.9% [100 µM] | 17.4% [100 µM] | 54% [100 µM] | 23.5% [100 µM] | 18.6% [100 µM] | 58.7% [100 µM] | 14.9% [100 µM] | 11.7% [100 µM]
O=C(CCNCc1ccccc1)c1ccccc1 | 108% | 104% | 109% | 95.9% | 113% | 107% | 100% | 112% | 116% | 109%
COc1ccc(C(=O)CSc2nnc(-c3cc(-c4ccccc4)nc4ccccc34)o2)cc1 | 129% | 109% | 97.3% | 96% | 116% | 108% | 95.7% | 100% | 112% | 120%
CCN(CC)c1ccc(/C=C/c2ccc3cc(C)ccc3[n+]2CC)cc1 | -32.3% (active) | 11.8% | 14.2% | 5.46% (active) | -4.22% (active) | 0.905% (active) | 15.7% | 5.43% (active) | 6.14% (active) | -15.3% (active)
C[C@]12CCc3nc(Nc4ccccc4)sc3C1=CC[C@@H]1[C@@H]2CC[C@]2(C)/C(=N/NC(N)=S)CC[C@@H]12 | 66.9% | 78.2% | 49.2% | 60% | 38.3% | 31.6% | 49.6% | 48% | 18.7% | 8.01% (active)
